# Reference: PubChem BioAssay (NCATS)
# Records with an inconclusive call do not appear. The source made the active and inactive calls. Unless noted, calls follow the shape of the dose curve; as a rule, active = well fitted curve in the direction sought with a large enough effect; inconclusive = small, poorly fitted or top-dose-only effect, or another doubt; inactive = no such curve, though single readings can be large; an effect the other way counts as inactive or inconclusive.
# Legend:
# [1] = target: Lysosomal acid glucosylceramidase (Homo sapiens) (UniProt P04062); experiment: Glucocerebrosidase-p2 (AID 348; in the data active = potency below about 10 µM; also: potency is read from the fitted curve at half-maximal effect); conditions: purified GBA, blue fluorogenic substrate, 40 min
# Method in brief: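 Compounds titrated from 0.6 nM upwards against 0.2 nM enzyme in pH 5.9 citric acid/KH2PO4, taurocholate, tween-20; blue fluorogenic substrate 80 uM, 40 min room temperature, stopped and read Ex 365/Em 440 for AC50.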
# [2] = AP1 Signaling Pathway (AID 357; active = well fitted curve in either direction with a large enough effect, not every such curve was filed as active;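 also: ME-180 reporter cells stimulated with EGF at its EC50 level; % is scaled to controls: 0 for no effect and ±100 for the full control effect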); conditions: ME-180 AP-1-bla reporter, EGF-induced, beta-lactamase ratio, 5 h; at 7.69 µM (top of the series) unless noted
# Method in brief: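 Cells are seeded overnight, exposed to compound titrations and an EC50 level of EGF for 5 hours at 37 °C, then loaded with CCF4 dye for 2.5 hours. Beta-lactamase activity under the AP-1 element is read as a blue/green ratio.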
# [3] = NFAT Signaling Pathway (AID 444; active = well fitted curve in either direction with a large enough effect, not every such curve was filed as active;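 also: carbachol stimulus at about its EC50 of 1 µM final; % is scaled to controls: 0 for no effect and ±100 for the full control effect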); conditions: Jurkat NFAT-bla M1, carbachol, beta-lactamase ratio, 5 h; at 7.69 µM (top of the series) unless noted
# Method in brief: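 Read-out: CCF4 FRET ratio (460 nm/530 nm) after 1 h RT dye loading, used for %activity and AC50 from titration series. Cells: Jurkat NFAT-β-lactamase/M1 line, treated with compound plus 1 uM carbachol for 5 h, 37 °C.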
# [4] = Stat Signaling Pathway (AID 446; active = well fitted curve in either direction with a large enough effect, not every such curve was filed as active;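 also: ME-180 cervical cancer cells given 40 pM IL-6 alongside compound; SIE-controlled beta-lactamase reporter measured as 460/530 nm FRET emission ratio; % is scaled to controls: 0 for no effect and ±100 for the full control effect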); conditions: ME-180 SIE beta-lactamase reporter, IL-6 stimulated, 5 h; at 7.69 µM (top of the series) unless noted
# Method in brief: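 Reporter line: ME-180 cervical carcinoma, SIE-beta-lactamase. Treatment: compound with 40 pM IL-6, 5 hrs, 37 C, in low-serum OPTI-MEM with 10 mM HEPES pH 7.3. Detection: 460/530 nm fluorescence.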
# [5] = target: Glucocorticoid receptor (Homo sapiens) (UniProt P04150); experiment: GR-GFP Redistribution (AID 450;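 active = compounds whose dose series gives a full or clear partial fitted curve of increased nuclear translocation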; also: potency is read from the fitted curve at half-maximal effect); conditions: U2OS GR-GFP nuclear translocation, laser cytometry, 2 h
# [6] = target: Glucocorticoid receptor (Homo sapiens) (UniProt P04150); experiment: GR-EFC Redistribution (AID 451; calls by dose curve; also: potency is read from the fitted curve at half-maximal effect); conditions: CHO-K1 GR-EFC translocation, beta-gal luminescence, 2 h
# Method in brief: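 Translocation of GR-ED fusion to nuclear EA restores b-gal, read by luminescence after 1 h room-temperature detection. Engineered CHO-K1 biosensor cells, 1,000/well, exposed 2 h at 37 C to titrations up to 46 uM final.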
# [7] = target: Mitogen-activated protein kinase 10 (Mus musculus) (UniProt Q61831); experiment: JNK3 AlphaScreen Assay (AID 530; active = well fitted curve in either direction with a large enough effect, not every such curve was filed as active;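 also: kinase came from lysate of stimulated human HepG2 cells; signal reports phosphorylation of biotinylated GST-cJun 1-79 at Ser73 with 10 µM ATP; % is scaled to controls: 0 for no effect and ±100 for the full control effect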); conditions: JNK3 lysate, c-Jun phosphorylation; series mostly up to 57.1 µM
# Method in brief: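 Room-temperature AlphaScreen kinase assay; pre-activated HepG2 lysate as JNK3 source, biotin-GST-cJun(1-79) substrate, 10 uM ATP, compound 15 min preincubation.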
# [8] = target: 3',5'-cyclic-AMP phosphodiesterase 4B (Homo sapiens) (UniProt Q07343); experiment: qHTS Assay for Inhibitors of PDE-IV (AID 607; active = well fitted activation curve with a large enough effect in the main read-out, with a control signal flat, not every such curve was filed as active; also: % of control where 0% means no effect); conditions: HEK293 ACTOne CNG channel cells, membrane potential fluorescence; series mostly up to 22.9 µM
# Method in brief: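 Cell-based read-out of cAMP via a modified cyclic nucleotide-gated channel and membrane potential dye (535/590 nm) in HEK293 cells expressing PDE4 endogenously. Compounds tested up to 22.9 uM final; 100 uM RO 20-1724 reference.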
# [9] = qHTS Assay for Lipid Storage Modulators (AID 1519; calls by dose curve); conditions: Drosophila S3 cells, BODIPY lipid droplet/cell ratio, laser cytometry, cells loaded with oleic acid; for activity change, negative = inhibition: at 57.5 µM (top of the series)
# Method in brief: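 Cells seeded at 5,000 per well were treated with compounds over a concentration series and loaded with oleic acid (400 uM, as added). Lipid droplet fluorescence (488 nm excitation, 500-530 nm channel) was read by laser-scanning cytometry and normalized to 20 uM Triacsin C.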
# [10] = target: Dual specificity protein kinase CLK4 (Homo sapiens) (UniProt Q9HAZ1); experiment: qHTS Assay for Inhibitors of CDC-like Kinase 4 (ADP-FP Assay) (AID 1795); conditions: Transcreener ADP fluorescence polarization; series mostly up to 50 µM; also: nearly all actives have a fitted effect of over 60% in size; also: potency is read from the fitted curve at half-maximal effect
# Method in brief: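 Clk4 6.25 nM; RS peptide 100 uM; ATP 1 uM; 25 mM Tris pH 7.5, 10 mM MgCl2; 1 h reaction. ADP detected via antibody/orange tracer FP displacement; TG003 positive control.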
# [11] = target: Ubiquitin carboxyl-terminal hydrolase 1 (Homo sapiens) (UniProt O94782); experiment: Inhibitors of USP1/UAF1: Pilot qHTS (AID 504865); conditions: purified USP1/UAF1, Ub-rhodamine cleavage fluorescence; series mostly up to 54.9 µM; also: nearly all actives have a fitted effect of over 35% in size; also: potency is read from the fitted curve at half-maximal effect
# Method in brief: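 In 50mM HEPES pH 7.8 containing 0.5mM EDTA, 1mM TCEP, 0.1 mg/ml BSA and 0.01% Tween-20, 1nM USP1/UAF1 is exposed to compound for 15 min, then Ub-Rho (150nM final) is added and fluorescence is read over time.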
# [12] = Primary qHTS for small molecule stabilizers of the endoplasmic reticulum resident proteome: Secreted ER Calcium Modulated Protein (SERCaMP) assay (AID 1508630); conditions: SH-SY5Y GLuc-SERCaMP (Gaussia luciferase released on ER calcium loss) secretion, thapsigargin, luminescence; series mostly up to 38.4 µM; also: % is scaled to controls: 0 for no effect and ±100 for the full control effect
# Method in brief: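 GLuc-SERCaMP-expressing SH-SY5Y cells, pretreated 16 h with compound, are challenged with thapsigargin to empty ER calcium stores; after 4 h, coelenterazine is added directly to the medium and luminescence is imaged.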
# [13] = target: Cytochrome P450 1A2 (Homo sapiens) (UniProt P05177); experiment: p450-cyp1a2 (AID 410; calls by dose curve; also: potency is read from the fitted curve at half-maximal effect); conditions: recombinant CYP1A2, luciferin-ME demethylation, luminescence; series mostly up to 57 µM
# Method in brief: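 Inhibition was calculated relative to 57 uM furafylline (full inhibition). The reaction used human CYP1A2 at 20nM with Luciferin-ME at its Km, 100uM, driven by an NADPH-regenerating system for 60 min at room temperature.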
# [14] = target: Cytochrome P450 3A4 (Homo sapiens) (UniProt P08684); experiment: qHTS Assay for Inhibitors and Substrates of Cytochrome P450 3A4 (AID 884); conditions: recombinant CYP3A4, Luciferin-PPXE luminescence; series mostly up to 57.1 µM; also: potency is read from the fitted curve at half-maximal effect; nearly all actives have a fitted effect of over 50% in size
# Method in brief: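 20 nM human CYP3A4 with 25 uM Luciferin-PPXE (at KM) in 200 mM KPO4, preincubated 10 min with compound; NADPH regeneration started a 60 min RT reaction. Luciferin detected by luminescence, normalized to 57 uM ketoconazole as full inhibition.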
# [15] = target: Cytochrome P450 3A4 (Homo sapiens) (UniProt P08684); experiment: qHTS Assay for Activators of Cytochrome P450 3A4 (AID 885); conditions: recombinant CYP3A4, Luciferin-PPXE luminescence, 60 min; series mostly up to 57.1 µM; also: nearly all actives have a fitted effect of over 65% in size
# Method in brief: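 Signal was normalized against complete inhibition by 57 uM ketoconazole. The reaction used 20nM CYP3A4 with 25uM Luciferin-PPXE, 10-min compound preincubation and a 60-min NADPH-supported step at RT.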
# [16] = target: Cytochrome P450 2C19 (Homo sapiens) (UniProt P33261); experiment: qHTS Assay for Inhibitors and Substrates of Cytochrome P450 2C19 (AID 899); conditions: recombinant CYP2C19, luciferin-H EGE luminescence; series mostly up to 57.1 µM; also: potency is read from the fitted curve at half-maximal effect; nearly all actives have a fitted effect of over 60% in size
# Method in brief: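 Reactions contain 5nM enzyme, 10uM Luciferin-H EGE (KM) and 50mM KPO4; compound preincubates 10 min at 37C, NADPH regeneration starts turnover for 60 min. Luminescence after detection reagent gives activity.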
# [17] = qHTS Assay for Identification of Small Molecule Agonists for Hypoxia Response Element Signaling Pathway (AID 914; active = well fitted activation curve with a large enough effect in the signal ratio, with a control signal flat, not every such curve was filed as active; the % refers to the signal ratio; also: potency is read from the fitted curve at half-maximal effect); conditions: ME-180 (cervical carcinoma) HRE-bla reporter, beta-lactamase ratio, CoCl2, 17 h; activation: stronger effect = higher value
# Method in brief: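 Compounds in a titration series were added to ME-180 reporter cells alongside an EC50 level of CoCl2. After 17 hours, beta-lactamase activity was read as the 460nm/530nm emission ratio of CCF4, giving AC50 values.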
# [18] = measured here: cell count channel max response
# [19] = measured here: lipid channel max response
# Sequence of Glucocorticoid receptor (Homo sapiens) (P04150 whole entry, looked up, the tested form may be a part): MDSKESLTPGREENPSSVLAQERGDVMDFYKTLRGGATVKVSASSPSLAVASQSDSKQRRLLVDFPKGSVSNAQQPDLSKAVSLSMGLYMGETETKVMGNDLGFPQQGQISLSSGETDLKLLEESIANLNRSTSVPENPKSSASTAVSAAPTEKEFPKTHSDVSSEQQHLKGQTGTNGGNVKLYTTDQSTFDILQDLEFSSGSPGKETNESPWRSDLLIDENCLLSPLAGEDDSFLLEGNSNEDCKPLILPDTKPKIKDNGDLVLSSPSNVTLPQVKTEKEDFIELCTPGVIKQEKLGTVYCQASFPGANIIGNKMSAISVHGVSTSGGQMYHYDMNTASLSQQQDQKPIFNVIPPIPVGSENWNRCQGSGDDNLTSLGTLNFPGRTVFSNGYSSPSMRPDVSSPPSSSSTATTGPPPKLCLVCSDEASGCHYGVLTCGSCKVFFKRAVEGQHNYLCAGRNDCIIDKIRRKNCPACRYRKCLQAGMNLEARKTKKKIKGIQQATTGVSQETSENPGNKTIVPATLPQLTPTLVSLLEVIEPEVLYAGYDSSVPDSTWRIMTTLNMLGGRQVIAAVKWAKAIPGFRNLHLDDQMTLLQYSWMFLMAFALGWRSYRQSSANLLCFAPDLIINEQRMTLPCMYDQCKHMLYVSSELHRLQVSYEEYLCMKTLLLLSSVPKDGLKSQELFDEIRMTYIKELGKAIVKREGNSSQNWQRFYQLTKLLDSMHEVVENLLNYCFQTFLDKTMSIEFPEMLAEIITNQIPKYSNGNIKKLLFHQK
# Sequence of Lysosomal acid glucosylceramidase (Homo sapiens) (P04062 whole entry, looked up): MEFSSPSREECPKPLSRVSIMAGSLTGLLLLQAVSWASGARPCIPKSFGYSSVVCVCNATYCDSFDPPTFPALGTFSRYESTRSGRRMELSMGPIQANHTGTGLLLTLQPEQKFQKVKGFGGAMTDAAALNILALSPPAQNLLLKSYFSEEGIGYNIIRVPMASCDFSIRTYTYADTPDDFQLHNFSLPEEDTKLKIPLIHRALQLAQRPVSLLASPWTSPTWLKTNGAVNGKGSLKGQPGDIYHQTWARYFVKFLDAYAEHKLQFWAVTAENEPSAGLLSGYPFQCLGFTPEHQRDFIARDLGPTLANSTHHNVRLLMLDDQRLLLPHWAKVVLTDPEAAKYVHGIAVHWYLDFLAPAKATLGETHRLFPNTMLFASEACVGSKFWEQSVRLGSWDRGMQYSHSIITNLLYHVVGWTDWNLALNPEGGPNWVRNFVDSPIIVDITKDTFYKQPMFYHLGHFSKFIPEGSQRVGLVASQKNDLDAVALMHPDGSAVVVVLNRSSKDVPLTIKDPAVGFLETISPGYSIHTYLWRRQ
# Sequence of Ubiquitin carboxyl-terminal hydrolase 1 (Homo sapiens) (O94782 whole entry, looked up): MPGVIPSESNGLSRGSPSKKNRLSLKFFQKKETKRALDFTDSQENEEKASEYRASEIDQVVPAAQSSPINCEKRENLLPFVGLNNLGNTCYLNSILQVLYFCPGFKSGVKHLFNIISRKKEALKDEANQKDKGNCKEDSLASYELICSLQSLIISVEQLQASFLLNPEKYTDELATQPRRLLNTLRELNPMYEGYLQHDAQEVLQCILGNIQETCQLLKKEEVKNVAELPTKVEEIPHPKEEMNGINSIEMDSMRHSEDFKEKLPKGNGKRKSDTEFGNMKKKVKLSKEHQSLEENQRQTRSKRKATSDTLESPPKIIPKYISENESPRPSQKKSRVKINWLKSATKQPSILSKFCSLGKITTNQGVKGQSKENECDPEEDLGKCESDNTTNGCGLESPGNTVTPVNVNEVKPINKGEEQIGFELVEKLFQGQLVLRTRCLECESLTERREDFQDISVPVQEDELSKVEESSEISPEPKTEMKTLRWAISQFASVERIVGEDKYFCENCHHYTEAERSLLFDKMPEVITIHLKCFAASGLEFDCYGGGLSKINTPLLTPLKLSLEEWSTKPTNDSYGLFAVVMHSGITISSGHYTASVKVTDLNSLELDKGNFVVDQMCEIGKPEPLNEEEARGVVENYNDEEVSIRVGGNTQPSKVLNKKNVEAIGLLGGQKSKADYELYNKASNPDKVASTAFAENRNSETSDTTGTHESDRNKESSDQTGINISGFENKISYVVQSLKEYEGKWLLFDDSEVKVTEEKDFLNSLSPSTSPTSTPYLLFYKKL
# Sequence of Dual specificity protein kinase CLK4 (Homo sapiens) (Q9HAZ1 whole entry, looked up): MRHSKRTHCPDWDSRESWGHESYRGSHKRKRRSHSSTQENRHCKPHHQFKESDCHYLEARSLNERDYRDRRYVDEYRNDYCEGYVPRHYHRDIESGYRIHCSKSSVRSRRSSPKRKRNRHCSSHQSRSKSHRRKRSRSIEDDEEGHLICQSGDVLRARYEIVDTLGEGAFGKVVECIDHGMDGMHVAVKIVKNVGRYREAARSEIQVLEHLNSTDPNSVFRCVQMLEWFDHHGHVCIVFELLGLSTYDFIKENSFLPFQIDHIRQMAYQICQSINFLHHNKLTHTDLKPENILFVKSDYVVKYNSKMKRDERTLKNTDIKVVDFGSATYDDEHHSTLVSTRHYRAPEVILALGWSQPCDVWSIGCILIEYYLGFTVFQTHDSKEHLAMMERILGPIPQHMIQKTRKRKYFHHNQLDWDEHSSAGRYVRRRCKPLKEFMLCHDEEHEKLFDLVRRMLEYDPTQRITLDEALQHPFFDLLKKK
# Sequence of Cytochrome P450 3A4 (Homo sapiens) (P08684 whole entry, looked up): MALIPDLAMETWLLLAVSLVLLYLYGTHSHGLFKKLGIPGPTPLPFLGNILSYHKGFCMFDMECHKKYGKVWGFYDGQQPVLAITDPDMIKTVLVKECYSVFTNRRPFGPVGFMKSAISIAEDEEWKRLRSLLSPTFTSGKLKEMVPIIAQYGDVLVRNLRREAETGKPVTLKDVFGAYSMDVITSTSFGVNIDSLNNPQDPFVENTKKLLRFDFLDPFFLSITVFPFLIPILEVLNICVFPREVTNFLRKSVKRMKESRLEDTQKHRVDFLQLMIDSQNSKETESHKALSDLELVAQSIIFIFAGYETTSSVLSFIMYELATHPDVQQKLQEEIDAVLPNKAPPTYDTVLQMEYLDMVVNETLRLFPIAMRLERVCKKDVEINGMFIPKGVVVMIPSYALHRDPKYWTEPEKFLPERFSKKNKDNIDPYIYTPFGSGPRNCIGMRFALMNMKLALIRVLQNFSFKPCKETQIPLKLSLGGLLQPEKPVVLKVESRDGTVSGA
# Sequence of Cytochrome P450 1A2 (Homo sapiens) (P05177 whole entry, looked up): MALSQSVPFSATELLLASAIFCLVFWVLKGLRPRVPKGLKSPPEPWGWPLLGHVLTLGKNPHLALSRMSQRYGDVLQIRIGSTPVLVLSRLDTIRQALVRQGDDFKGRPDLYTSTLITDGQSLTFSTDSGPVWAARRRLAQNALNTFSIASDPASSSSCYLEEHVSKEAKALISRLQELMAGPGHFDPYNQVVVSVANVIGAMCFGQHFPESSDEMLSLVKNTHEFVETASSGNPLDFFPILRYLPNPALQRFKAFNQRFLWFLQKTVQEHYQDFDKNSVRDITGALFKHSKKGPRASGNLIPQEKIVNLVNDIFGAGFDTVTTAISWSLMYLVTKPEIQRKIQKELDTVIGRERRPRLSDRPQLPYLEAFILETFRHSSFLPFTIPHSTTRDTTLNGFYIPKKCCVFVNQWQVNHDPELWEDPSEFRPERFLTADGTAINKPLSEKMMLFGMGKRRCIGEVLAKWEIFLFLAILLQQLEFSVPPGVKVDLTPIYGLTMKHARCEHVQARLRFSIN
# Sequence of 3',5'-cyclic-AMP phosphodiesterase 4B (Homo sapiens) (Q07343 whole entry, looked up): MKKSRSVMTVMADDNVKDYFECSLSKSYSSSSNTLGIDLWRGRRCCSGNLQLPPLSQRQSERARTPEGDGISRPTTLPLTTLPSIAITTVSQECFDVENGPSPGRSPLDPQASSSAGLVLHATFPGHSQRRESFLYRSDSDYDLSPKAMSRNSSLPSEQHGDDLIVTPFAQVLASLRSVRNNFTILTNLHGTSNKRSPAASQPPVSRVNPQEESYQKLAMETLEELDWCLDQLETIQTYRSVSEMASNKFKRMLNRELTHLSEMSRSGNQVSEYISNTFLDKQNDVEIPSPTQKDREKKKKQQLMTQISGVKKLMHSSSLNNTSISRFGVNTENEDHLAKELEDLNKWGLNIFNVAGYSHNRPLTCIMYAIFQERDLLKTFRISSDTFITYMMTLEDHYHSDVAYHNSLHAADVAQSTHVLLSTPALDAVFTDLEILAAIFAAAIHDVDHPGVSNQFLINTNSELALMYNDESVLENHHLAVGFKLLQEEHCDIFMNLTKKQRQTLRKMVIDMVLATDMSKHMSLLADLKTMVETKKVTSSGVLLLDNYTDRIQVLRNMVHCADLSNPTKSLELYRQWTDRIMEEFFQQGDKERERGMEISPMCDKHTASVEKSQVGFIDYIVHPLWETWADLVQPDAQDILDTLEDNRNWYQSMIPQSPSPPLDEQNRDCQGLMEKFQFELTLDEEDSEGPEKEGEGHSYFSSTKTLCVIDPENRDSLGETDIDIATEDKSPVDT
# Sequence of Cytochrome P450 2C19 (Homo sapiens) (P33261 whole entry, looked up): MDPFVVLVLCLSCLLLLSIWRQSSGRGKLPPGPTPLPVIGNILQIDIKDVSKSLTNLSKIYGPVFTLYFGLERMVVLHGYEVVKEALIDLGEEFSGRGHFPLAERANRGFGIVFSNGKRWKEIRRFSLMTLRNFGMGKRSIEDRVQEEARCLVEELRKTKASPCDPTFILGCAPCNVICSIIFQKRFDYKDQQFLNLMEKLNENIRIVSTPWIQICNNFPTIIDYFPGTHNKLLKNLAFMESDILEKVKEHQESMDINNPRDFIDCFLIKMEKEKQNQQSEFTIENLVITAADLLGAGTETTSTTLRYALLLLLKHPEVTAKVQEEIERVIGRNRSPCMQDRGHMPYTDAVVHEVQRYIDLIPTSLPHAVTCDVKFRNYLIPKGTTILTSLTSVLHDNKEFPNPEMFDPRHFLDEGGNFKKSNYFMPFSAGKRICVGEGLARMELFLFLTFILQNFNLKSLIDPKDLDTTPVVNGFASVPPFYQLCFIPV
SMILES,Potency [1],"activity change, negative = inhibition [2]","activity change, negative = inhibition [3]","activity, negative = inhibition [4]",Potency [5],Potency [6],outcome [7],Potency [8],"activity change, negative = inhibition [9]","max response [9, 18] [%]","max response [9, 19] [%]",Potency [10],Potency [11],Potency [12],Potency [13],Potency [14],Potency [15],Potency [16],Potency [17]
COc1ccc(-c2nc3cnc(Nc4cccc(OC)c4)nc3n(C)c2=O)cc1,> 11.4 µM (inactive),-11.9% (inactive),-14.3% (inactive),0.85% (inactive),> 9.22 µM (inactive),> 46 µM (inactive),inactive,inactive,1.51% (inactive),2.29,2.92,inactive,inactive,inactive,–,–,–,–,–
COCCNc1ccnc(-c2ccccc2C(F)(F)F)n1,> 11.4 µM (inactive),–,9.65% (inactive),8.97% (inactive),> 46 µM (inactive),–,inactive,inactive,3.61% (inactive),25.6,29.2,inactive,inactive,inactive,20 µM (active),–,–,–,–
Cc1ccccc1-c1nc(NCc2cccs2)c2ccccc2n1,–,–,-9.98% (inactive),-16.7% (inactive),> 46 µM (inactive),> 46 µM (inactive),inactive,–,5.52% (inactive),-1.85,1.44,inactive,14.1 µM (active),inactive,–,–,–,–,–
COc1cccc(-c2cncnc2Nc2ccc(F)cc2)c1,> 11.4 µM (inactive),-13.2% (inactive),13.9% (inactive),-10.1% (inactive),> 46 µM (inactive),> 46 µM (inactive),inactive,–,9.47% (inactive),6.55,18.7,inactive,–,inactive,–,0.794 µM (active),inactive,0.398 µM (active),–
c1ncc(-c2ccoc2)c(NC2CC2)n1,> 11.4 µM (inactive),16.6% (inactive),5.32% (inactive),4.55% (inactive),> 46 µM (inactive),> 46 µM (inactive),inactive,inactive,3.62% (inactive),21.6,22.6,–,28.2 µM (active),inactive,15.8 µM (active),7.94 µM (active),inactive,–,–
Cc1noc(C)c1-c1ccc2ncnc(NCc3cccnc3)c2c1,> 11.4 µM (inactive),26.4% (inactive),–,–,> 46 µM (inactive),> 46 µM (inactive),inactive,inactive,-3.3% (inactive),10.5,6,0.794 µM (active),inactive,inactive,0.316 µM (active),2.51 µM (active),inactive,0.02 µM (active),3.16 µM (active)
